The record followed here is PubChem BioAssay (NCI).

Molecules are shown by their SMILES. Compounds without any hit were thinned out: in the full panel of roughly 83,000, 20% have a hit.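 Method: cells in 96-well plates; compound added at one concentration; 48 h incubation; percent growth measured; values under 10 scored active.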 Unmarked numbers belong to inactive results. Activity calls are given as the source filed them.

What all share (assay): NCI-60 one-dose screen, 48 h (100 = growth as untreated, 0 = no growth, -100 = all killed)
Experiment [1] deals with SK-MEL-2 melanoma. Conditions: 10 µM unless noted.
The subject of experiment [2] is EKVX NSCLC. Conditions: 10 µM unless noted.
Experiment [3] relates to SN12C renal. Conditions: 10 µM unless noted.
Experiment [4] concerns UO-31 renal. Conditions: 10 µM unless noted.
Experiment [5] has as its system TK-10 renal. Conditions: 10 µM unless noted.
Experiment [6] has as its system ACHN renal. Conditions: 10 µM unless noted.
The subject of experiment [7] is CAKI-1 renal. Conditions: 10 µM unless noted.
Experiment [8] deals with A498 renal. Conditions: 10 µM unless noted.
For experiment [9], the system named is CCRF-CEM leukemia. Conditions: 10 µM unless noted.
The subject of experiment [10] is MOLT-4 leukemia. Conditions: 10 µM unless noted.
Experiment [11] relates to SR leukemia. Conditions: 10 µM unless noted.
The subject of experiment [12] is RPMI-8226 leukemia. Conditions: 10 µM unless noted.
The subject of experiment [13] is OVCAR-8 ovarian. Conditions: 10 µM unless noted.
The test system of experiment [14] is OVCAR-5 ovarian. Conditions: 10 µM unless noted.
Experiment [15] concerns OVCAR-4 ovarian. Conditions: 10 µM unless noted.
For experiment [16], the system named is SK-OV-3 ovarian. Conditions: 10 µM unless noted.
The test system of experiment [17] is IGROV1 ovarian. Conditions: 10 µM unless noted.
Experiment [18] relates to HS 578T breast. Conditions: 10 µM.
Experiment [19] relates to NCI/ADR-RES ovarian. Conditions: 10 µM unless noted.
Experiment [20] deals with OVCAR-3 ovarian. Conditions: 10 µM unless noted.

With `CCCCCCCCCCC(C(O)c1ccccc1)N1CCCCC1` (configuration not stated), the growth is 53.8% in experiment [1]; 33.5% in experiment [2]; 43.2% in experiment [3]; -1.17% (active) in experiment [4]; 76.8% in experiment [5]; 42.1% in experiment [6]. The growth is -21.1% (active) in [7]; 75.1% in experiment [8]; 0.764% (active) in experiment [9]; 6.36% (active) in [10]; 0.484% (active) in experiment [11]; -50.3% (active) in experiment [12]. In addition, the growth is 62.8% in experiment [13]; 47.4% in [14]; 41% in experiment [15]; 36.1% in experiment [16]; 2.8% (active) in [17]; 18.3% in experiment [18]. Moreover, the growth in experiment [19] is 49.8%.
`COC(=O)C(CCC(=O)CCl)N1C(=O)c2ccccc2C1=O` (configuration not stated): the growth is 67.4% in [1]; 108% in experiment [2]; 69.9% in [3]; 48.4% in experiment [4]; 54% in experiment [5]; 71.2% in experiment [6]. In addition, the growth in experiment [7] was 67.9%; in [8] it was 123%; in experiment [9], 5.21% (active); in experiment [10], 42.6%; in experiment [11], 8.24% (active); in experiment [12], -8.21% (active). The growth in experiment [13] was 59.2%; in experiment [14], 79.3%; in [15], 72.9%; in [16], 113%; in [20], 19.2%; in experiment [18], 85.3%. The growth in experiment [19] was 83.5%.
As to `CCCCNCC(O)c1cc2c(Cl)cc(Cl)cc2c2cc(C(F)(F)F)ccc12` (configuration not stated), the growth in experiment [1] is -65.4% (active); in experiment [2] it was -59.1% (active); in [3] it was -82.2% (active); in experiment [4] it was -81.2% (active); in [5], -88.2% (active); in experiment [6], -78.7% (active). Also, the growth in experiment [7] is -65.1% (active); in experiment [8], -19.7% (active); in experiment [9] it was -49.6% (active); in experiment [10], -54.8% (active); in experiment [11], -68% (active); in experiment [12] it was -38.8% (active). In addition, the growth in [13] is -56% (active); in [14], -81.2% (active); in [15] it was -89.7% (active); in experiment [16], -22.8% (active); in [17], -65.2% (active); in [20], -91.1% (active). In addition, in [19], the growth is -64% (active).
`COC(=O)/C=C/c1cc(OC(C)=O)c2c(c1)[C@@H](C(=O)OC)[C@H](c1ccc(OC(C)=O)c(OC(C)=O)c1)O2`: the growth in experiment [1] was 37.9%; in [2], 34.2%; in experiment [3], 24.2%; in experiment [4], 39.3%; in experiment [5], 48.5%; in experiment [6] it was 24.3%. For the same molecule, the growth in experiment [7] is 17.9%; in experiment [8], -14.3% (active); in experiment [9] it was 6.74% (active); in [10], 14.9%; in experiment [11], 10.8%; in experiment [12], 3.3% (active). The growth is 11% in experiment [13]; 20.6% in [14]; 30.4% in [15]; 36.4% in experiment [16]; 12.2% in experiment [17]; 7.01% (active) in [18]. For the same molecule, in experiment [19], the growth is -5.91% (active).
In the case of `Nc1nc(N)c2cc(CNc3ccc(Cl)c(Cl)c3)ccc2n1`, the growth in experiment [1] was 42%; in [2], 31.4%; in experiment [3], 27.4%; in [4], 0.0737% (active); in experiment [5] it was 31.5%; in experiment [6], 22.5%. Besides, the growth in [7] was 14.8%; in experiment [8], 43.1%; in experiment [9] it was 2.81% (active); in experiment [10], -44.2% (active); in experiment [11] it was -55.1% (active); in experiment [12] it was -31.5% (active). The growth in experiment [13] was -1.81% (active); in experiment [14] it was 48.4%; in experiment [15], 49.8%; in [16] it was 49.9%; in [17] it was 15.9%; in experiment [18], 28.8%. Further, in experiment [19], the growth is 28.3%.
As for `CCN(CC)Cc1cc(Nc2nc(NC3CCC(N(C)C)CC3)c3ccccc3n2)ccc1OC` (configuration not stated), the growth in experiment [1] is 116%; in experiment [2] it was 89%; in experiment [3] it was 71.5%; in [4], 73.3%; in [5], 105%; in experiment [6], 90.8%. Moreover, the growth was 102% in experiment [7]; 119% in [8]; 66.1% in experiment [9]; 48.2% in experiment [10]; 49.6% in [11]; 0.511% (active) in experiment [12]. The growth in experiment [13] was 63.8%; in experiment [14], 92.3%; in experiment [15], 52.1%; in [16], 107%; in experiment [20] it was 92.4%; in experiment [18], 73.4%. Moreover, the growth in experiment [19] was 98.1%.
For the molecule `CC[C@H](Nc1nc(N)nc(C2CC2)c1C#N)c1nc2cccc(NCc3ccc(C(=O)NO)cc3)c2c(=O)n1-c1ccccc1`, the growth in experiment [1] was 26.2%; in experiment [2], 0.322% (active); in experiment [3], 9.34% (active); in experiment [4], -80% (active); in experiment [5] it was 5.55% (active); in experiment [6] it was -21% (active). The growth in experiment [7] was -44.5% (active); in experiment [8], -8.64% (active); in [9] it was 8.87% (active); in experiment [10] it was 2.13% (active); in experiment [11] it was -0.809% (active); in experiment [12], 4.07% (active). For the same molecule, the growth in experiment [13] is 1.08% (active); in experiment [14] it was 14.8%; in experiment [15], 8.75% (active); in experiment [16], -9.63% (active); in experiment [17] it was 2.3% (active); in [18], 13.5%. Further, in experiment [19], the growth is 45.8%.
In the case of `NCCCOc1cc2ccccc2cc1C(=O)NCCCOc1cc2ccccc2cc1C(=O)Nc1ccc(Cl)cc1O`, the growth was -73.8% (active) in [1]; -45.6% (active) in experiment [2]; -78.5% (active) in [3]; -95.4% (active) in experiment [4]; -95.5% (active) in experiment [5]; -95.9% (active) in experiment [6]. For the same molecule, the growth was -89.9% (active) in experiment [7]; -38.7% (active) in experiment [8]; -16.3% (active) in experiment [9]; -20.6% (active) in [10]; -7.88% (active) in experiment [11]; -18.3% (active) in experiment [12]. In addition, the growth in experiment [13] is -57.6% (active); in [14], -92.5% (active); in experiment [15], -77.4% (active); in experiment [16], -80.4% (active); in experiment [17] it was -31.6% (active); in experiment [18] it was 14.5%. The growth in experiment [19] is 29.2%.
